Compound activity (PubChem BioAssay)
Rows were chosen to be rich in hits. Some 7.9% of all compounds tested hit in one or more screens of this group.
KB-3-1 tox: kills parental KB-3-1 adenocarcinoma cells; KB-3-1 viability, CellTiter-Glo ATP luminescence, 72 h; Potency, µM (highest dose often 46.1 µM), actives largely listed as cytotoxic; actives 1.4% (n = 400,000); AID 1347075; also: % is scaled to controls: 0 for no effect and ±100 for the full control effect; nearly all actives have a fitted effect of over 60% in size
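Here the drug-naive KB-3-1 line serves as comparator for MDR sub-line selectivity; cells received compound titrations, 72 h at 37 °C, then CellTiter-Glo readout.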
HT1080 IDH1KD tx: toxicity to HT-1080 IDH1 knockdown cells (counter line). Potency, µM (titrated, usually from 46.1 µM), without a hit: at the highest dose activity, negative = toxicity, most hits filed as cytotoxic. HT-1080 IDH1 knockdown viability, ATP luminescence, 48 h. actives 2% (n = 360,000);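 also: 0% = DMSO wells and -100% = cell-free medium wells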
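In this qHTS, HT-1080 cells depleted of IDH1 are exposed for 48 h at 37 °C to compound titrations. Toxicity is scored from CellTiter-Glo luminescence, with DMSO as full viability and medium alone as none.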
KB-V1 cytotox: KB-V1 MDR subline cytotoxicity; Potency, µM (top dose mostly 46.1 µM), usual class: cytotoxic; AID 1347076; KB-V1 MDR cells viability, CellTiter-Glo, 72 h; actives 3.4% (n = 400,000); also: % is scaled to controls: 0 for no effect and ±100 for the full control effect; nearly all actives have a fitted effect of over 60% in size
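Readout: CellTiter-Glo luminescence, 10 min after addition. Cells: KB-V1 MDR subline, 72 h at 37 degrees C with compound. Analysis: corrected, normalized data fitted to concentration-effect curves.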
MCF10A rerep: inducers of DNA re-replication in MCF 10A breast cells; MCF 10A DNA re-replication, Hoechst nuclear intensity, 48 h; Potency, µM (titrated, usually from 46.1 µM), inactives show at the top dose activity, positive = re-replication, most hits filed as activators; actives 2.9% (n = 350,000); also: % of control where 0% means no effect; nearly all actives have a fitted effect of over 50% in size
SW480 rerep: DNA re-replication induction in SW480 cells | SW480 DNA re-replication, Hoechst DNA content imaging, 48 h | Potency, µM (doses to about 46.1 µM), inactives show at the highest dose re-replication activation, hits mostly activators | actives 1.8% (n = 340,000); also: % of control where 0% means no effect; nearly all actives have a fitted effect of over 55% in size
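First, 250 cells per well were seeded. Next, compound or vehicle (23 nL) was pinned in, plates sat 48 hr at 37 C. Finally Hoechst was added for 40 min before fluorescence scanning.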
HT1080NT lethal: kills 2HG-producing HT-1080-NT fibrosarcoma cells; actives 1.6% (n = 360,000); Potency, µM (top dose mostly 46.1 µM), without a hit: at the highest dose activity, negative = less viability, hits mostly cytotoxic; HT-1080-NT fibrosarcoma viability, CellTiter-Glo ATP luminescence, 48 h; AID 686970;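 also: NT is the 2HG producing partner of a matched IDH1 knockdown line; 0% = DMSO-treated cells and -100% = media-only wells without cells; nearly all actives have a fitted effect of over 55% in size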
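Viability of the 2HG-overproducing fibrosarcoma line after 48 hours of compound exposure at 37 degrees C was determined by luminescence with CellTiter-Glo, and concentration-effect curves were then fitted and categorized.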
An asterisk follows results filed as active; i = inactive; ? = inconclusive; · = no result shown; ! = a repeat was not active; [ ] = dose if it differs, or a comment. Calls follow the shape of the dose curve; as a rule, active = well fitted curve in the direction sought with a large enough effect; inconclusive = small, poorly fitted or top-dose-only effect, or another doubt; inactive = no such curve, though single readings can be large; an effect the other way counts as inactive or inconclusive. Potency is read from the fitted curve at half-maximal effect.

SMILES	KB-3-1 tox	HT1080 IDH1KD tx	KB-V1 cytotox	MCF10A rerep	SW480 rerep	HT1080NT lethal
O=C(Nc1ccc2c(c1)OCO2)c1cccn(Cc2cccc([N+](=O)[O-])c2)c1=O	i	·	i	·	·	·
Nc1nc(F)nc2c1ncn2[C@@H]1O[C@H](CO)[C@@H](O)[C@H]1O	1.16µM*	0.231µM*	1.46µM*	4.11µM*!	?	0.651µM*
Cc1c(C)c2c(OCC(=O)N[C@@H](C)C(=O)O)cc3c(c2oc1=O)CCC(C)(C)O3	i	18.4%	i	-20.8%	-2.4%	18.4%
CC/C(=N\N1CCCCCC1)c1c(O)n(-c2ccccc2C)c(=O)[nH]c1=O	i	3.9%	11.6µM*	10.8%	-1.4%	2.6%
C[N+]1(C)CCCCC1COC(=O)C(O)(c1ccccc1)c1ccccc1 (stereo unspecified)	·	·	·	0.0%	-12.3%	·
O=c1[nH]c(=S)n(CCC2=CCCCC2)c(O)c1/C=N/N1CCOCC1	i	-17.3%	i	18.4µM*	?	1.8%
O=C1CN(O)C(c2ccccc2Cl)=c2cc(Br)ccc2=N1	i	-6.0%	i	23.1µM*	-0.8%	-2.9%
ClC1=C(Cl)C(Cl)=C(Cl)C1=C/C=C/c1ccccc1	4.61µM*	-16.1%	4.11µM*	3.66µM*	?	-8.6%
O=[N+]([O-])c1cccc(CN2CCN(Cc3ccc(Br)cc3)CC2)c1	?	-27.1%	i	9.2µM*	-15.0%	-22.1%
Cn1nc(-c2ccc(OCC(=O)N3CCN(Cc4ccccc4)CC3)cc2)c2ccccc2c1=O	5.8µM*!	-14.3%	0.651µM*!	16.4%	8.6%	-3.5%
COc1ccc2cc1Oc1ccc(cc1)C[C@H]1c3cc(c(OC)cc3CCN1C)Oc1c(OC)c(OC)cc3c1[C@H](C2)N(C)CC3	?	14.6µM*	16.4µM*!	?	?	5.8µM*
CC(C)c1ccc(Oc2cccc3c2S(=O)(=O)N(C2CCCC2)CC(COCc2ccccc2)O3)cc1 (stereo unspecified)	i	-0.1%	i	-52.0%	-13.2%[9.22 µM]	-6.3%
COC(=O)C1=C(c2ccc(OCc3ccccc3)cc2)C[C@@H]2CC[C@H]1N2C(=O)NCc1ccc(OC)c(OC)c1	?	-9.3%	i	?	19.2%	-29.4%
COc1cc(C2SCC(=O)Nc3c2c(C)nn3-c2ccccc2)cc(OC)c1OC (stereo unspecified)	i	0.8%	i	0.8%	-2.1%	-4.2%
COc1ccccc1-c1nn2c(=O)cc(CN3CCN(C(=O)COc4ccccc4Cl)CC3)nc2s1	i	·	i	·	·	·
OCCN1CCN(CCCN2c3ccccc3Sc3ccc(C(F)(F)F)cc32)CC1	i	23.1µM*	?	23.1µM*!	?	13µM*
CCOC(=O)c1cccc(NC(=O)c2c(O)[nH]c(=O)[nH]c2=O)c1	i	-1.5%	i	23.3%	-2.4%	-7.2%
CC(C)CCNc1nnnc2c1sc1nc(N3CCOCC3)c3c(c12)CC(C)(C)SC3	i	12.3%	?	?	-3.2%	17.4%
Cc1ccc(NP(=O)(Oc2ccccc2F)Oc2ccccc2F)cc1	i	?	?	18.4µM*	?	?
C=C1CC[C@H](O)C/C1=C/C=C1\CCC[C@]2(C)[C@@H]([C@H](C)CCCC(C)C)CC[C@@H]12	·	·	·	23.7µM*	14.7%	·
CC(=O)O[C@@H]1/C=C/[C@](C)(O)C[C@@H](C)C/C=C/[C@H]2[C@@H]3O[C@]3(C)[C@@H](C)[C@H]3[C@H](Cc4ccccc4)NC(=O)[C@@]312	i	?	i	1.46µM*	2.59µM*	-20.8%
CCOC(=O)c1cccc(-[n+]2c(-c3ccccc3)cc(-c3ccccc3)cc2-c2ccccc2)c1	?	18.4µM*	i	0.6%	?	?
CN1CCc2c(C#N)c(Cl)nc(Cl)c2C1	i	0.1%	?	?	2.31µM*	-18.8%
Cc1cc(=O)n(-c2ccccc2)n1C	?	1.7%	i	?	12.6%	-0.3%
c1ccc(-c2[nH]c(-c3ccccc3)[n+](CC3CO3)c2-c2ccccc2)cc1 (stereo unspecified)	?	-22.8%	?	13µM*	·	-24.8%
SMILES	KB-3-1 tox	HT1080 IDH1KD tx	KB-V1 cytotox	MCF10A rerep	SW480 rerep	HT1080NT lethal
C[C@]12CCC3C(CC[C@H]4C[C@H](O)CC[C@]34C)C1CC(=O)[C@@H]2O (stereo partly specified)	i	10.9%	i	0.6%	-6.6%	6.0%
COc1ccc2c3c1OC1CC(O)C=CC31CCN(C)C2 (stereo unspecified)	i	2.9%	i	-2.7%	1.5%	-0.4%
Cc1ccc(-n2c(/C=C/c3cc(Br)cs3)nc3ccccc3c2=O)cc1C	i	·	i	·	·	·
CC(=O)Nc1cc(-c2cccc(C(=O)N(C)C)c2)cn2c(-c3cccc(C(F)(F)F)c3)cnc12	i	-29.1%	i	·	·	?
CC(C)COP(=O)(OCC(C)C)C(Nc1ccccc1)c1ccccc1 (stereo unspecified)	i	?	?	?	-74.9%	18.4µM*
CCN(CC)C(=O)c1cccc(-c2csc(C(C)(O)c3ccccc3)n2)c1 (stereo unspecified)	i	-1.9%	?	·	·	?
CCCCCn1c(=O)c(C(=O)Nc2cccc(C)n2)c(O)c2ccccc21	i	11.4%	?	1.3%	-4.3%	26.4%
Cc1cccc(C(=O)NCCC(=O)NCc2ccccc2F)c1	i	5.3%	i	?	-44.4%	0.0%
CCC(C)OC(=O)c1c(N)n(Cc2cccs2)c2nc3ccccc3nc12 (stereo unspecified)	?	?	i	11.6µM*	?	-16.2%
O=c1n(Cl)c(=O)n(Cl)c(=O)n1Cl	·	·	·	0.0%	-5.9%	·
NCCc1ccc(OCc2ccccc2)c(OCc2ccccc2)c1	?	?	23.1µM*	?	?	-25.0%
CCCCCn1c(=O)c(C(=O)Nc2ccccn2)c(O)c2ccccc21	i	-7.0%	6.51µM*	-4.1%	2.9%	-7.9%
O=C(c1ccc2c3c(cccc13)CC2)C1CCCN(CC2CC2)C1 (stereo unspecified)	i	16.4µM*	?	-5.1%	6.5%	?
